Several values for one entry are separate records, joined by “and”; a condition that tells them apart may be missing. Identical values can stand only once. Records with an inconclusive call do not appear. Activity calls are given as the source filed them. Unless noted, calls come from the whole dose curve; as a rule, active = well fitted curve in the direction sought with a large enough effect; inconclusive = small, poorly fitted or top-dose-only effect, or another doubt; inactive = no such curve, though single readings can be large; an effect the other way counts as inactive or inconclusive.
Key:
SKOV3 = test: Primary qHTS to identify gynecologic anti-cancer compounds using libraries of approved drugs and bioactive compounds (AID 1345084); details: Gynecologic cancer cell panel viability, ATPlite luminescence, 48 h; series mostly up to 57.5 µM; note: nearly all actives have a fitted effect of over 55% in size; note: potency is the fitted concentration of half-maximal effect
In short: (§1)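 Cell viability after 48 h drug treatment, ATPlite luminescence readout; five doses.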

Tov-21-G = test: as above; details: Gynecologic cancer cell panel viability, ATPlite luminescence, 48 h; series mostly up to 57.5 µM
In short: as §1

Tov112D = test: as above; details: Gynecologic cancer cell panel viability, ATPlite luminescence, 48 h; series mostly up to 57.5 µM
In short: as §1

[1] = Drug repurposing screens with cells derived from glioblastoma tumor samples (AID 1345199); details: GBM patient neurospheres viability, ATP luminescence, 48 h; note: nearly all actives have a fitted effect of over 40% in size; note: potency is the fitted concentration of half-maximal effect; for activity, negative = cell killing: % is set by controls: 0 for no effect and ±100 for the full control effect
In short: (§2)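 Primary testing used CD133+ neurospheres from four GBM patients, seven concentrations, 48 h exposure and ATP-based viability; confirmation added three slower-growing patient lines.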

astro = test: as above; details: viability, ATP luminescence, 48 h; series mostly up to 45.9 µM
In short: as §2

[2] = biological target: Nuclear receptor subfamily 1 group I member 2 (Rattus norvegicus) (UniProt Q9R1A7); test: qHTS assay for small molecule activators of the rat pregnane X receptor (rPXR) signaling pathway (AID 651751; call rule not given here; note: 0% is about no effect); details: rPXR reporter cells, luciferase (One-Glo), 24 h
Chain of Nuclear receptor subfamily 1 group I member 2 (Rattus norvegicus) (Q9R1A7 whole entry, looked up): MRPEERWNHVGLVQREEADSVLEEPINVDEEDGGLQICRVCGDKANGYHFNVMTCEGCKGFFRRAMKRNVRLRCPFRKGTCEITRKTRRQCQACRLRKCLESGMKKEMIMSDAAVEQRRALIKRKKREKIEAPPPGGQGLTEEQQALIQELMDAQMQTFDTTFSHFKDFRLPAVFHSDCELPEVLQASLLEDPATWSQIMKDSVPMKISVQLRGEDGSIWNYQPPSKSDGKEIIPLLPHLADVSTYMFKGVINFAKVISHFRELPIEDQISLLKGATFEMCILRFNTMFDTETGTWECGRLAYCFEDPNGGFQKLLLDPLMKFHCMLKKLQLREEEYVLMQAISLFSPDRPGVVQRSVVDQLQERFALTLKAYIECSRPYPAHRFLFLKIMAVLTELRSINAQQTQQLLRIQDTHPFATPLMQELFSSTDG

[3] = qHTS assay for small molecule activators of the human pregnane X receptor (PXR) signaling pathway (AID 720659; call rule not given here; note: 0% is about no effect)
[4] = at 46.1 µM (top of the series), tumour line C
[5] = at 45.9 µM (top of the series), tumour line B
[6] = at 45.9 µM (top of the series), tumour line D
[7] = at 21.2 µM (top of the series), tumour line D
[8] = at 20 µM (top of the series), tumour line C
[9] = at 21.2 µM (top of the series), tumour line B

CCOC(=O)c1c(N)sc2c1CCN(Cc1ccccc1)C2
active: Potency ([1]; tumour line A) 11.2 µM
inactive: Potency (SKOV3) | Potency (Tov-21-G) | Potency (Tov112D) | activity, negative = cell killing [1, 4] -15.7% | Potency (astro)

CCCCCCCCCCCCCCCCO
inactive: Potency (SKOV3) | Potency (Tov-21-G) | Potency (Tov112D) | activity, negative = cell killing [1, 5] -2.36% | activity, negative = cell killing [1, 6] 5.55% | activity, negative = cell killing [1, 4] 3.59% | Potency (astro) | max response [2] 0.781% | outcome [3]

O=C(CCN1CCN2CCCC2C1)N1c2ccccc2Sc2ccc(Cl)cc21 (stereo not given)
inactive: Potency (SKOV3) | Potency (Tov-21-G) | Potency (Tov112D) | Potency (astro)

CCOC(=O)c1ccc(N)cc1
active: Potency ([1]; tumour line B) 14.1 µM
inactive: Potency (SKOV3) | Potency (Tov-21-G) | Potency (Tov112D) | activity, negative = cell killing [1, 7] -25.1% | Potency (astro)

O=C1C(=O)c2ccccc2C(O)=C1C1CCC(c2ccc(Cl)cc2)CC1 (stereo not given)
inactive: Potency (SKOV3) | Potency (Tov-21-G) | Potency (Tov112D) | activity, negative = cell killing [1, 8] -16.4%
active: Potency ([1]; tumour line A) 14.1 µM | Potency ([1]; tumour line D) 8.91 µM | Potency (astro) 12.6 µM

O=C(Nc1ccc([N+](=O)[O-])cc1)Nc1ccc([N+](=O)[O-])cc1
inactive: Potency (SKOV3) | Potency (Tov-21-G) | Potency (Tov112D) | activity, negative = cell killing [1, 6] -14.3% | activity, negative = cell killing [1, 4] -15.7% | Potency (astro)

O=C1OC2(c3ccccc31)c1cc(Br)c(O)c(Br)c1Oc1c2cc(Br)c(O)c1Br
inactive: Potency (SKOV3) | Potency (Tov-21-G) | Potency (Tov112D) | activity, negative = cell killing [1, 5] -12.6% | activity, negative = cell killing [1, 6] -6.67% | activity, negative = cell killing [1, 4] -34.7% | Potency (astro)

O=C(O)c1ccc(S(=O)(=O)N(Cl)Cl)cc1
inactive: Potency (SKOV3) | Potency (Tov-21-G) | Potency (Tov112D) | activity, negative = cell killing [1, 5] -12% | activity, negative = cell killing [1, 6] -8.56% | activity, negative = cell killing [1, 4] -26.9% | Potency (astro) | max response [2] 3.23% | outcome [3]

CN1CCN(C2=Nc3cc(F)ccc3Cc3ccccc32)CC1
inactive: Potency (SKOV3) | Potency (Tov-21-G) | Potency (Tov112D) | Potency (astro)

CC(C(=O)O)c1cccc(Oc2ccccc2)c1 (stereo not given)
inactive: Potency (SKOV3) | Potency (Tov-21-G) | Potency (Tov112D) | activity, negative = cell killing [1, 8] 4.85% | activity, negative = cell killing [1, 9] -4.71% | activity, negative = cell killing [1, 7] -19.7% | Potency (astro)

C/C=C/c1ccc(O)c(OC)c1
inactive: Potency (SKOV3) | Potency (Tov-21-G) | Potency (Tov112D) | activity, negative = cell killing [1, 5] -4.55% | activity, negative = cell killing [1, 6] -0.156% | activity, negative = cell killing [1, 4] -3.58% | Potency (astro) | max response [2] 1.38% and 1.79% | outcome [3]

CCN(CC)CCOc1ccccc1C(=O)CCc1ccccc1
inactive: Potency (SKOV3) | Potency (Tov-21-G) | Potency (Tov112D) | Potency (astro)

C#C[C@]1(O)CC[C@H]2[C@@H]3[C@H](C)CC4=C(CCC(=O)C4)[C@H]3CC[C@@]21C
inactive: Potency (SKOV3) | Potency (Tov-21-G) | Potency (Tov112D) | activity, negative = cell killing [1, 5] -14.2% | Potency (astro)
active: Potency ([1]; tumour line A) 31.6 µM

C=C1c2cccc(O)c2C(O)=C2C(=O)[C@]3(O)C(O)=C(C(N)=O)C(=O)[C@@H](N(C)C)[C@@H]3[C@@H](O)[C@H]12
inactive: Potency (SKOV3) | Potency (Tov-21-G) | Potency (Tov112D) | activity, negative = cell killing [1, 8] -24.5% | activity, negative = cell killing [1, 9] -7.73% | Potency (astro)

CC(=O)OCC(=O)[C@H]1CC[C@H]2[C@@H]3CCC4=CC(=O)CC[C@]4(C)[C@H]3CC[C@]12C
inactive: Potency (SKOV3) | Potency (Tov-21-G) | Potency (Tov112D) | activity, negative = cell killing [1, 4] -12.5% | Potency (astro)
active: Potency ([1]; tumour line A) 8.91 µM

C[N+]1(C)CCC(=C(c2ccccc2)c2ccccc2)CC1
inactive: Potency (SKOV3) | Potency (Tov-21-G) | Potency (Tov112D) | activity, negative = cell killing [1, 8] 3.13% | activity, negative = cell killing [1, 9] -8.97% | activity, negative = cell killing [1, 7] 4.56% | Potency (astro)

O=C(NC1CCN(CCc2c[nH]c3ccccc23)CC1)c1ccccc1
inactive: Potency (SKOV3) | Potency (Tov-21-G) | Potency (Tov112D) | activity, negative = cell killing [1, 6] -28% | Potency (astro)
active: Potency ([1]; tumour line A) 11.2 µM | Potency ([1]; tumour line C) 20.6 µM

CN1CCN(c2c(F)cc3c(=O)c(C(=O)O)cn4c3c2SCC4)CC1
inactive: Potency (SKOV3) | Potency (Tov-21-G) | Potency (Tov112D) | activity, negative = cell killing [1, 5] -10.6% | activity, negative = cell killing [1, 4] -19.6% | Potency (astro)

CO[C@H]1C=CO[C@@]2(C)Oc3c(C)c(O)c4c(O)c(c(/C=N/N5CCN(C)CC5)c(O)c4c3C2=O)NC(=O)/C(C)=C\C=C[C@H](C)[C@H](O)[C@@H](C)[C@@H](O)[C@@H](C)[C@H](OC(C)=O)[C@@H]1C
inactive: Potency (SKOV3) | Potency (Tov-21-G) | Potency (Tov112D)
active: Potency (astro) 31.6 µM

O=c1[nH]c(=O)n([C@H]2C[C@H](O)[C@@H](CO)O2)cc1F
inactive: activity, negative = cell killing [1, 4] -17.1%
active: Potency (SKOV3) 7.94 µM | Potency (Tov112D) 1 µM | Potency ([1]; tumour line A) 0.891 µM

O[C@@H](c1cc(C(F)(F)F)nc2c(C(F)(F)F)cccc12)[C@H]1CCCCN1
active: Potency (SKOV3) 25.1 µM | Potency (astro) 22.4 µM

CN1CCc2cccc3c2[C@H]1Cc1ccc(O)c(O)c1-3
inactive: Potency (SKOV3) | activity, negative = cell killing [1, 4] -0.121%
active: Potency ([1]; tumour line A) 11.2 µM | Potency (astro) 20 µM

CC(C)n1c(/C=C/[C@@H](O)C[C@@H](O)CC(=O)O)c(-c2ccc(F)cc2)c2ccccc21
inactive: Potency (SKOV3) | Potency (Tov-21-G) | activity, negative = cell killing [1, 5] -35.6% | activity, negative = cell killing [1, 6] -90.6% | activity, negative = cell killing [1, 4] -19.1%
active: Potency ([1]; tumour line A) 11.2 µM

COc1cc(C)nc(-n2nc(C)cc2OC)n1
inactive: Potency (Tov-21-G) | Potency (Tov112D) | activity, negative = cell killing [1, 8] 16.5% | activity, negative = cell killing [1, 9] 1.89% | activity, negative = cell killing [1, 7] -16% | activity, negative = cell killing ([1]; at 21.3 µM (top of the series), tumour line A) -15.4% | Potency (astro)

CC(C)(Cc1c[nH]c2ccccc12)NCC(O)COc1ccccc1C#N (stereo not given)
inactive: Potency (Tov-21-G) | Potency (Tov112D)

— PubChem BioAssay (NCATS)
